Assay results taken from PMC5540273 (PLoS ONE, 2017).

Columns and labels:
Details in all cases: concentration: 1 μM, replicates: in singlicate; n = 1
BRSK2 = tested on: BRSK2
BTK = tested on: BTK
BUB1 = tested on: BUB1
CAMK1B = tested on: CAMK1B
CAMK1D = tested on: CAMK1D
CAMK1G = tested on: CAMK1G
CAMK1 = tested on: CAMK1
CAMK2A = tested on: CAMK2A
CAMK2B = tested on: CAMK2B
CAMK2D = tested on: CAMK2D
CAMK2G = tested on: CAMK2G
CAMK4 = tested on: CAMK4
CAMKK1 = tested on: CAMKK1
CAMKK2 = tested on: CAMKK2
CASK = tested on: CASK
CDC2L1 = tested on: T1, CDC2L1
T1 construct: gene CDK11B

CDC2L2 = tested on: CDC2L2
CDC2L5 = tested on: T2, CDC2L5
T2 construct: gene CDK13

CDK11 = tested on: T3, CDK11
T3 construct: gene CDK19

CDK2 = tested on: CDK2
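Further: KINOMEscan kinase panel screen.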

Compound | %Inh (BRSK2) | %Inh (BTK) | %Inh (BUB1) | %Inh (CAMK1B) | %Inh (CAMK1D) | %Inh (CAMK1G) | %Inh (CAMK1) | %Inh (CAMK2A) | %Inh (CAMK2B) | %Inh (CAMK2D) | %Inh (CAMK2G) | %Inh (CAMK4) | %Inh (CAMKK1) | %Inh (CAMKK2) | %Inh (CASK) | %Inh (CDC2L1) | %Inh (CDC2L2) | %Inh (CDC2L5) | %Inh (CDK11) | %Inh (CDK2)
CCS(=O)(=O)c1ccc(OC)c(Nc2ncc(-c3ccc(F)cc3)o2)c1.Cl [GW591947] | 0% | 0% | 8% | 0% | 3% | 4% | 0% | 0% | 0% | 12% | 21% | 0% | 1% | 12% | 3% | 0% | 0% | 0% | 19% | 0%
CCc1ccc(-c2ccc3c(c2)-c2nn(C)cc2S(=O)(=O)N3C)cc1 | 11% | 13% | 0% | 0% | 5% | 16% | 2% | 9% | 19% | 25% | 4% | 0% | 22% | 9% | 14% | 0% | 0% | 16% | 8% | 0%
CCCC(=O)Nc1n[nH]c2ncc(-c3cccc4ccccc34)cc12 [SB-642057] | 0% | 0% | 35% | 7% | 14% | 11% | 0% | 0% | 0% | 14% | 28% | 22% | 20% | 30% | 34% | 0% | 1% | 0% | 0% | 56%
O=C(Nc1n[nH]c2nc(-c3ccccc3)c(Cl)cc12)C1CC1 [SB-734909] | 51% | 0% | 0% | 0% | 0% | 0% | 0% | 0% | 0% | 0% | 0% | 0% | 0% | 1% | 35% | 0% | 18% | 0% | 0% | 2%
COc1ccc(-c2cc3c(C)nc(N)nc3n([C@H]3CC[C@H](OCCO)CC3)c2=O)cn1 | 0% | 0% | 0% | 7% | 0% | 0% | 0% | 0% | 0% | 0% | 0% | 5% | 5% | 0% | 0% | 11% | 0% | 0% | 34% | 0%
CCCNC(=O)Nc1ccc(Oc2ncnc3ccn(C)c23)cc1 | 8% | 0% | 0% | 0% | 0% | 19% | 13% | 0% | 1% | 11% | 15% | 0% | 5% | 9% | 13% | 0% | 0% | 6% | 3% | 7%
COc1cc2ncn(-c3cc(OCc4ccncc4)c(C(N)=O)s3)c2cc1OC [GSK336313] | 0% | 0% | 4% | 24% | 25% | 47% | 24% | 0% | 0% | 37% | 18% | 0% | 0% | 22% | 7% | 0% | 23% | 0% | 0% | 0%
Cc1c(Cn2c(C)nn3c(=O)cc(N4CCO[C@H](C)C4)nc23)cccc1C(F)(F)F [GSK2373690] | 0% | 0% | 0% | 0% | 7% | 0% | 7% | 0% | 0% | 0% | 18% | 0% | 0% | 10% | 14% | 0% | 8% | 0% | 14% | 0%
COC(=O)c1c(-c2ccccc2)c2cc(Br)ccc2c(=O)n1Cc1ccc(S(C)(=O)=O)cc1 | 0% | 47% | 15% | 0% | 26% | 21% | 42% | 21% | 6% | 18% | 21% | 0% | 10% | 30% | 0% | 11% | 0% | 14% | 24% | 6%
Cc1ccccc1COc1cc(-n2cnc3cc(Cl)ccc32)sc1C(N)=O [GW813349] | 2% | 18% | 0% | 0% | 5% | 0% | 0% | 0% | 0% | 0% | 0% | 0% | 0% | 0% | 17% | 0% | 0% | 0% | 23% | 0%
CCC(=O)c1c(-c2ccccc2)c2cc(Cl)ccc2c(=O)n1Cc1cc(S(C)(=O)=O)n(CC(F)F)n1 | 0% | 0% | 4% | 0% | 0% | 1% | 0% | 2% | 0% | 0% | 0% | 0% | 0% | 6% | 5% | 1% | 2% | 24% | 0% | 0%
CN(C)c1cc(-c2ccc3c(N)n[nH]c3c2)nc(N)n1 [GSK2219329] | 0% | 0% | 24% | 0% | 9% | 0% | 4% | 0% | 0% | 0% | 19% | 0% | 0% | 9% | 0% | 0% | 22% | 0% | 0% | 10%
O=C(NCCNc1ccnc(Nc2ccc(F)cc2)n1)Nc1ccc2c(c1)OCO2 [GSK1379882] | 0% | 0% | 18% | 0% | 9% | 0% | 20% | 0% | 0% | 4% | 21% | 0% | 10% | 15% | 18% | 9% | 20% | 0% | 10% | 0%
COc1cc(Nc2nccc(N3CCC(NC(=O)C4COc5ccccc5O4)C3)n2)cc(OC)c1OC (stereo not drawn) [GSK1379761] | 0% | 53% | 53% | 25% | 8% | 8% | 21% | 8% | 0% | 9% | 26% | 0% | 20% | 14% | 0% | 0% | 4% | 0% | 7% | 0%
CCc1nc(-c2cccc(C)c2)c(-c2ccncc2)s1 | 0% | 0% | 35% | 9% | 23% | 0% | 8% | 0% | 0% | 0% | 0% | 0% | 0% | 0% | 0% | 0% | 3% | 0% | 0% | 0%
CN1C(=O)C(Nc2cc(Cl)c(O)c(Cl)c2)=C(c2ccc(Cl)cc2)C1=O [SB-404321] | 0% | 0% | 12% | 25% | 0% | 0% | 0% | 0% | 0% | 0% | 0% | 0% | 0% | 0% | 14% | 0% | 0% | 0% | 9% | 0%
Cc1ccc(-c2ccc3c(ccc4sc5c(c43)NC[C@@H](C)N=C5N(C)C)n2)cn1 | 0% | 0% | 0% | 0% | 0% | 0% | 0% | 0% | 0% | 0% | 0% | 20% | 0% | 0% | 2% | 4% | 0% | 0% | 0% | 0%
Cc1ccc(Oc2ccc(Nc3ncnc4cc[nH]c34)cc2C)cn1 | 19% | 19% | 0% | 0% | 34% | 0% | 16% | 0% | 0% | 0% | 15% | 0% | 9% | 5% | 0% | 0% | 7% | 0% | 19% | 0%
CCC(=O)c1c(-c2ccccc2)c2cc(Cl)ccc2c(=O)n1Cc1cc(C(=O)NC2CC2)n(C)n1 | 0% | 15% | 6% | 0% | 12% | 0% | 20% | 0% | 0% | 0% | 6% | 0% | 2% | 15% | 0% | 4% | 0% | 0% | 3% | 0%
Cl.c1ccc(Cn2cnc3cc(Nc4ncnc5ccccc45)ccc32)cc1 [GW272142] | 0% | 0% | 38% | 31% | 0% | 0% | 0% | 0% | 0% | 15% | 32% | 0% | 9% | 31% | 26% | 0% | 13% | 0% | 8% | 0%
COc1ccc(-c2cc3c(C)nc(N)nc3n([C@H]3CC[C@H](O)CC3)c2=O)cn1 | 0% | 0% | 0% | 0% | 0% | 0% | 0% | 0% | 0% | 0% | 0% | 0% | 0% | 0% | 0% | 0% | 0% | 0% | 0% | 0%
COc1cc2nccc(Nc3cccc(Oc4ccccc4)c3)c2cc1OC.Cl [GW284543] | 1% | 24% | 38% | 28% | 0% | 0% | 2% | 0% | 0% | 6% | 19% | 0% | 8% | 19% | 1% | 0% | 11% | 0% | 0% | 0%
O=C1NC(=O)C(c2ccccc2)=C1Nc1cccc(O)c1 [SB-390534] | 0% | 0% | 0% | 0% | 0% | 0% | 0% | 17% | 0% | 62% | 13% | 0% | 0% | 0% | 1% | 0% | 0% | 1% | 0% | 2%
COC(=O)c1c(-c2ccccc2)c2cc(C)ccc2c(=O)n1Cc1ccccc1 | 0% | 0% | 0% | 0% | 19% | 12% | 21% | 0% | 0% | 0% | 0% | 0% | 0% | 6% | 0% | 0% | 0% | 0% | 0% | 0%
Cc1cc(Nc2nc(-c3cccc(C)n3)nc3ccccc23)ccn1 [GW872411] | 13% | 0% | 0% | 0% | 0% | 0% | 0% | 0% | 0% | 0% | 0% | 0% | 0% | 0% | 7% | 0% | 0% | 0% | 0% | 0%
O=C(Nc1n[nH]c2cc(-c3ccccc3F)ccc12)C1CC1 [SB-733371] | 0% | 0% | 0% | 0% | 0% | 0% | 0% | 2% | 0% | 0% | 0% | 0% | 0% | 0% | 0% | 0% | 0% | 33% | 0% | 25%
COc1ccc(Nc2nccc(N3CCC(NS(=O)(=O)c4ccc(NC(C)=O)cc4)C3)n2)cc1 (stereo not drawn) [GSK1379729] | 0% | 26% | 37% | 31% | 19% | 0% | 18% | 0% | 0% | 0% | 9% | 4% | 12% | 5% | 0% | 0% | 17% | 0% | 11% | 2%
Cc1nnc(-c2ccc3ncn(-c4ccc(S(C)=O)cc4)c3c2)o1 (stereo not drawn) | 0% | 0% | 0% | 13% | 0% | 2% | 11% | 0% | 0% | 4% | 0% | 0% | 0% | 0% | 0% | 0% | 10% | 0% | 0% | 0%
CCn1c(-c2nonc2N)nc2ccccc21 [SB-693162/GW549034] | 4% | 29% | 0% | 8% | 20% | 0% | 17% | 5% | 0% | 0% | 1% | 0% | 9% | 0% | 0% | 0% | 29% | 0% | 11% | 0%
Nc1n[nH]c2nnc(-c3ccccc3)c(-c3ccccc3)c12 [GW554060] | 0% | 2% | 60% | 5% | 0% | 4% | 3% | 0% | 0% | 0% | 17% | 0% | 13% | 11% | 71% | 0% | 0% | 0% | 0% | 0%
